# PubChem BioAssay (NCATS)
# Records with an inconclusive call do not appear. The source made the active and inactive calls. The call rests on the fitted dose curve; in most records, active means well fitted inhibition curve with a large enough effect; inconclusive means small, poorly fitted or top-dose-only effect; inactive means flat fitted curve, though single readings scatter.
# Test system: KB-3-1
# Test: Cytotoxic Profiling of Annotated Libraries Using Quantitative High-Throughput Screening (AID 1296008); further: nearly all actives have a fitted effect of over 60% in size
# Settings: Five cell lines viability, CellTiter-Glo ATP luminescence, 48-72 h; max response: active compounds read low
# Summary of the method: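 Cells exposed to compounds for 48 or 72 hr at 37 degrees Celsius. Viability read as ATP-coupled luminescence with CellTiter-Glo after 10 min at room temperature.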
# On the % scale 0 is the no-effect control and ±100 the full control effect.
row,Compound,max response
1,COc1ccc(/C=C/C(=O)O)cc1,-11.7% (inactive)
2,CCOc1ccc(S(=O)(=O)O)c2cccnc12,5.36% (inactive)
3,NCCO/C=C/[C@H](N)C(=O)O,0.921% (inactive)
4,CCC(Oc1ccccc1)C(=O)N[C@@H]1C(=O)N2[C@@H]1SC(C)(C)[C@@H]2C(=O)O (stereo partly drawn),9.51% (inactive)
5,Nc1nc(/C(=C/CC(=O)O)C(=O)N[C@@H]2C(=O)N3C(C(=O)O)=CCS[C@H]23)cs1,-7.11% (inactive)
6,COC(=O)CCC[N+](C)(C)C,-6.27% (inactive)
7,CO[C@H]1C[C@H](O[C@H]2[C@H](C)[C@@H](O[C@@H]3O[C@H](C)C[C@H](N(C)C)[C@H]3O)[C@@H](C)C[C@]3(CO3)C(=O)[C@H](C)[C@@H](O)[C@@H](C)[C@@H](C)OC(=O)[C@@H]2C)O[C@@H](C)[C@@H]1O,3.86% (inactive)
8,COc1ccc(C(=O)c2ccc(C)cc2)c(O)c1,4.04% (inactive)
9,OC[C@H]1OC([S-])[C@H](O)[C@@H](O)[C@@H]1O.[Au+] (stereo partly drawn),5.78% (inactive)
10,CNCC(=O)N[C@@H](CCCN=C(N)N)C(=O)N[C@H](C(=O)N[C@@H](Cc1ccc(O)cc1)C(=O)N[C@H](C(=O)N[C@@H](Cc1cnc[nH]1)C(=O)N1CCC[C@H]1C(=O)N[C@@H](C)C(=O)O)C(C)C)C(C)C,1.41% (inactive)
11,CC(=O)Nc1ccc(OC(=O)c2ccccc2O)cc1,-18% (inactive)
12,CN(C)CCOc1ccc(/C(=C(/CCCl)c2ccccc2)c2ccccc2)cc1,-3.21% (inactive)
13,O=C(O)COc1ccccc1/C=N/NC(=O)c1ccncc1,4.6% (inactive)
